Data published in PubChem BioAssay AID624414 (National Center for Advancing Translational Sciences (NCATS), 2012).
Among all 410,000 compounds or so, about 480 (0.12%) were called active. This is one part of a sample in which actives are shown more often than they occur. Unmarked numbers belong to inactive results. Rule as the data show it: active = activation above about 50%; inconclusive = mostly about 30% to 49%; inactive = weaker than that.

Target: Mucolipin-1 (Homo sapiens) (UniProt Q9GZU1)
Sequence (Q9GZU1 whole entry, looked up): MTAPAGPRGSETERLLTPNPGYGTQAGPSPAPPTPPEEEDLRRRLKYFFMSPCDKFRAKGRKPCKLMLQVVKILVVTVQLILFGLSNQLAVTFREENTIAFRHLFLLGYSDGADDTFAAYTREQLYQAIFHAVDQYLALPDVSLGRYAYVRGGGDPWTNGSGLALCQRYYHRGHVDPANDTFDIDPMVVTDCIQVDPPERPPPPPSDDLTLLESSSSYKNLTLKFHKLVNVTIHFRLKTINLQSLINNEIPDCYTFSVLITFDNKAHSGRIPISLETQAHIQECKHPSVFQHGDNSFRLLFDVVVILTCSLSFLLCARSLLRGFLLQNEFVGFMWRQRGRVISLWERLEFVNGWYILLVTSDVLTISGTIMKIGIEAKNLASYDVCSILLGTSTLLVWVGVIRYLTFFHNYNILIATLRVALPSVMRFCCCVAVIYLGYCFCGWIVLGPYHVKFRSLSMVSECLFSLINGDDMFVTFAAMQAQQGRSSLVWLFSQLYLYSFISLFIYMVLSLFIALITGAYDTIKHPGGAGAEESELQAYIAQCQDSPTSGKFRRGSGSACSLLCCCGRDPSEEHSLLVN
Assay: qHTS for Agonists of the Human Mucolipin Transient Receptor Potential 1 (TRPML1); also: 0% is about no effect
Conditions: TRPML1-expressing cells, Ca2+ dye fluorescence, FDSS; hits give high values
Excerpt: Mutations of human Mucolipin transient receptor potential 1 (TRPML1) cause type IV mucolipidosis (ML4), a devastating neurodegenerative disease in young children. […] Currently, there is no treatment for ML4. […] Under physiological conditions, TRPMLs regulate membrane trafficking by transducing information about PI(3,5)P2 levels into changes in juxtaorganellar Ca2+, thereby triggering membrane fusion/fission events in the late endocytic pathways (endolysosomal trafficking). In addition, TRPML1 mediates release of Fe2+ from late endosomes and lysosomes, which is essential for cellular iron metabolism. Thus, impaired ion (Ca2+ and Fe2+) homeostasis underlies lysosomal dysfunction and ML4 phenotypes. In ML4 cells, the problem is twofold. First, defective Ca2+-dependent membrane trafficking due to TRPML1-deficiency causes accumulation of lipids and other bio-materials in the lysosome. The second strike comes from the lysosomal iron overload (due to impairment of TRPML1's Fe2+ conductivity), which converts the accumulated materials into the nondegradable (resistant to lysosomal degradation) lipofuscin (also called aging pigment) in the lysosome. Lipofuscin accumulation dramatically compromises the functions of lysosomes.
Niemann-Pick type C (NPC) disease is another lysosome storage disease (LSD) with severe neurodegeneration during the childhood. Currently, there is no cure for NPC. […] Thus, TRPML1 is likely to be an essential regulator of lysosome ion homeostasis. We specifically hypothesize that stimulating TRPML1's Fe2+/Ca2+ channel activity in the lysosome using synthetic agonists can alleviate neurodegeneration associated with ML4 or NPC.
To this end, a high throughput screen was developed in a miniaturized format to screen against the Molecular Libraries Small Molecule Repository (MLSMR) to find small molecules that act either as inhibitors or agonist against the TRPML1 channel.
NIH Chemical Genomics Center [NCGC]
NIH Molecular Libraries Probe Centers Network [MLPCN]
Assay Submitter (PI): Haoxing Xu, University of Michigan Ann Arbor
TRPML1-DL cells are dissociated from flasks, counted and, brought up to a density of 500,000 cells per mL of media containing a 1X Tet inducer. Using a Multidrop Combi, 3uL of this cell solution is dispensed to each well of a 1536 TC treated, black, clear bottom hi base plate for a final cell density of 1,500 cells per well. The assay plates are incubated overnight (approximately 16 hours) at 37 degrees C and 5% CO2. Using a Multidrop Combi, 2uL of ABD Ca8 no wash dye plus quencher is added to each well. The assay plates incubate at room temperature in the dark for 45-90 minutes. The assay plate is read on the FDSS using the following protocol: 10 second baseline read, 23nL of compounds and controls are added using 1536 pintool, agonist read for 110 seconds, 1 uL EC80 addition (4uM final 54-4 diluted in media), antagonist read for 110 seconds.

Q: Which activation does the source give for `OCCNc1ncnc2oc(-c3ccco3)c(-c3ccco3)c12` here?
A: 0.995%

Q: `Cc1ccc2nc(CNC(=O)c3ccccc3)[nH]c2c1` was tested. Which activation did it give?
A: 2.07%

Q: How did the activation turn out when `CN(C)C1=C2C=CC=CC2/C(=C2/C=Cc3ccccc32)C=C1` (centres undefined) was run?
A: -0.475%

Q: Which activation does the source give for `CCOc1cc2[nH]c(=O)n(Cc3ccc(C(=O)NCCN(CC)CC)cc3)c(=O)c2cc1OCC` here?
A: -0.328%

Q: For `COc1ccc(/C=C(/NC(=O)c2ccc(C)cc2)c2nc3ccccc3[nH]2)cc1OC`, which activation is on record?
A: 50.1% (active)

Q: Which activation does the source give for `CCOc1ccc(NC(=O)c2cnn(-c3ccccc3)c2-n2cccc2)cc1` here?
A: -0.36%

Q: For `CC(OC(=O)Cc1ccc(F)cc1)C(=O)N1CCc2ccccc21` (centres undefined), which activation is on record?
A: 1.15%

Q: Which activation does the source give for `CN(C)c1ccc(C=Nc2ccc(/C=C/c3ccnc4ccccc34)cc2)cc1` here?
A: 1.17%

Q: Which activation does the source give for `C=CCNC(=O)c1ccc2nc(-c3ccco3)c(-c3ccco3)nc2c1` here?
A: -0.254%

Q: Which activation does the source give for `CC(C)(C)c1ccc(C(=O)C[n+]2cccc3cc(Cl)ccc32)cc1` here?
A: 0.444%

Q: Which activation does the source give for `CCOCCCNC(=O)c1ccc2nc(CCc3ccccc3)oc2c1` here?
A: 2.82%

Q: For `CCOC(=O)CC1C(=O)NCCN1c1nc2c(C)cccn2c(=O)c1/C=C1\SC(=S)N(C(C)CC)C1=O` (centres undefined), which activation is on record?
A: 71% (active)

Q: With `CCN(CC)CCCC(C)n1c2nc(=O)[nH]c(=O)c-2nc2cc(Cl)ccc21` (centres undefined) as the molecule, how does the activation read?
A: 82.9% (active)

Q: Which activation does the source give for `C=CCCN(C(Cc1ccccc1)C(=O)OC)S(=O)(=O)c1cc(Br)ccc1Br` (centres undefined) here?
A: 2.52%

Q: With `CC(=O)N1CCN(CC(c2ccccc2)c2ccccc2)CC1` as the molecule, how does the activation read?
A: -0.726%

Q: How did the activation turn out when `CCOC1=C2[C@H]([C@H]3C(=O)N(c4ccccc4)C(=O)[C@H]3C1)[C@@H](c1ccccc1)N(S(=O)(=O)c1ccc(C)cc1)[C@H]2c1ccccc1` was run?
A: -0.217%

Q: For `Cc1ccc(Cn2cnc3c(cnn3C(C)(C)C)c2=O)c(F)c1`, which activation is on record?
A: 1.07%

Q: With `Cc1cccc(-n2ncc(C(=O)N3CCN(c4ccc(Cl)cc4)CC3)c2C2CCN(C(=O)OC(C)(C)C)CC2)c1` as the molecule, how does the activation read?
A: 51.3% (active)

Q: `Cc1cc(C)cc(NC(=O)N(C)Cc2ccccc2)c1` was tested. Which activation did it give?
A: 0.932%

Q: With `COc1ccc(CCNc2nc(-c3ccc(Cl)cc3)cc(C(F)(F)F)n2)cc1OC` as the molecule, how does the activation read?
A: -0.222%

Q: Which activation does the source give for `COc1ccc(C(=O)Nc2nonc2-c2ccc(OC)c(OC)c2)cc1Cl` here?
A: 2.17%

Q: Which activation does the source give for `CN(C)c1ccc(/C=C/C=C/c2ccnc3ccccc23)cc1` here?
A: 52.7% (active)

Q: With `O=C(/C=C(O)/C=C/c1ccc(O)cc1)/C=C/c1ccc(O)cc1` as the molecule, how does the activation read?
A: 80.8% (active)

Q: For `Cc1c(CCO)sc[n+]1CC(=O)c1ccc2ccccc2c1`, which activation is on record?
A: -0.38%

Q: For `Brc1cccc[n+]1Cc1cccc(C[n+]2ccccc2Br)c1`, which activation is on record?
A: 0.0634%

Q: Which activation does the source give for `CCCS(=O)(=O)Nc1cccc(-c2cn3ccsc3n2)c1` here?
A: -0.225%

Q: `COc1ccc(/C=C/c2ccccn2)cc1OC` was tested. Which activation did it give?
A: -0.792%

Q: `CN(CC(=O)Nc1ccc(F)cc1)CC(=O)N1CCCCC1` was tested. Which activation did it give?
A: -0.517%

Q: `Nc1ncnc2nnsc12` was tested. Which activation did it give?
A: 0.38%

Q: For `O=C(Nc1ccc(Cl)cc1)c1cnn2c1NC(=C1CC1)C=C2C(F)F`, which activation is on record?
A: -0.513%

Q: With `C(=Nc1ccc(/C=C/c2ccnc3ccccc23)cc1)c1cc2c3c(c1)CCCN3CCC2` as the molecule, how does the activation read?
A: 1.62%

Q: With `Cc1cc(C)c(/C=C2\C(=O)Nc3ccccc32)[nH]1` as the molecule, how does the activation read?
A: 92% (active)

Q: `CCOC(=O)c1c(C)oc2ccc(N(C(=O)c3ccncc3)S(=O)(=O)c3ccc(CC)cc3)cc12` was tested. Which activation did it give?
A: 0.815%

Q: For `CC1(C)CC(=O)c2cc(C(=O)NCc3ccccc3)c(=O)[nH]c2C1`, which activation is on record?
A: -0.38%

Q: `Cc1cccc(-c2nnc(SC(C)C(=O)Nc3ccccc3)n2C)c1` (centres undefined) was tested. Which activation did it give?
A: -0.995%

Q: For `O=C1C[C@H]2C=CCc3cccc(c32)CN1Cc1ccccc1`, which activation is on record?
A: -0.974%

Q: `COc1ccc(/C=C/c2ccnc3ccccc23)cc1OC` was tested. Which activation did it give?
A: -0.507%

Q: `CCN1CCN(c2ncc3c(n2)CC(c2ccccc2O)CC3=O)CC1` (centres undefined) was tested. Which activation did it give?
A: -0.182%

Q: With `CCCCSc1ncnc2c1sc1nc(N3CCOCC3)c3c(c12)CCCC3` as the molecule, how does the activation read?
A: 0.201%

Q: `CCOc1n[nH]c(-c2ccccc2)n1` was tested. Which activation did it give?
A: 0%

Q: With `COc1ccc(CNc2nc(-c3ccc(Cl)cc3)nn2S(=O)(=O)c2ccc(C)cc2)cc1` as the molecule, how does the activation read?
A: 3.68%

Q: Which activation does the source give for `COc1ccc(Br)cc1C1C2C=CCC(C)C2C(=O)N1Cc1ccccc1` (centres undefined) here?
A: 1.3%

Q: `Cc1cccc(NC(=O)COC(=O)c2ccccc2OCc2cccc(Br)c2)c1` was tested. Which activation did it give?
A: -0.0809%

Q: `CNCCCOc1cc2nc(N3CCCN(C)CC3)nc(NC3CCN(C)CC3)c2cc1OC` was tested. Which activation did it give?
A: -0.513%
